# Laboratory results as given in PubChem BioAssay AID1209 (Sanford-Burnham Center for Chemical Genomics, 2008).
# In all, about 190,000 compounds went through this assay and about 810 (0.43%) were called active. The entries come from a sample that favours actives as a whole. Values without a mark were called inactive. Cut-off read from the data, not from the text of the source: active = inhibition above about 50%; inactive = the rest.
# Target: Mannose-6-phosphate isomerase (Homo sapiens) (UniProt P34949)
# Test: inhibitors of human PMI, primary screen, biochemical, fluorescence intensity, coupled assay (AID 1209);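 note: plate controls were DMSO vehicle for no effect and wells lacking substrate for full effect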
# Details: purified PMI enzyme, at 20 µM, stronger effect = higher value
# Mannose-6-phosphate isomerase (Homo sapiens), sequence (P34949 whole entry, looked up): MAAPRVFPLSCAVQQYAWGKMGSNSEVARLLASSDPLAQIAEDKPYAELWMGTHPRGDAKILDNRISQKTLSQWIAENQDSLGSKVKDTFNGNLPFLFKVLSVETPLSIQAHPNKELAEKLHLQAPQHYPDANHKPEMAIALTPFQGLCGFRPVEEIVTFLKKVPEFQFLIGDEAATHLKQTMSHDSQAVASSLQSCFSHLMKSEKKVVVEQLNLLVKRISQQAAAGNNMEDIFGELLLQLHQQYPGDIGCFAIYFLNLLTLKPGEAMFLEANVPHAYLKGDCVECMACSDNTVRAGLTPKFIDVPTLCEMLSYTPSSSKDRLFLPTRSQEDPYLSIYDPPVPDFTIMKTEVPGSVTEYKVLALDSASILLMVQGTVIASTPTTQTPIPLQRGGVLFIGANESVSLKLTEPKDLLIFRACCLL
row,Structure (SMILES),inhibition
1,Cc1nc(NC(=O)c2ccccc2)sc1-c1csc(Nc2ccc(F)cc2)n1,45%
2,O=C(CSc1ccccc1)Nc1nnc(COc2ccc(Cl)cc2)s1,71.7% (active)
3,O=C(Cc1c[nH]c2ccccc12)NC1(C(=O)NC2CCCCC2)CCCCC1,-4%
4,Cc1cc(C)c2[nH]c(=O)c(CN(CC3CCCO3)C(=S)Nc3ccccc3)cc2c1 (stereo not given),28.3%
5,CSc1ccccc1NC(=O)c1cc(-c2cccnc2)nc2ccc(Br)cc12,-3%
6,CCN(CC)S(=O)(=O)c1ccc(N2CCOCC2)c(NC(=O)c2cc(-c3ccccn3)nc3ccccc23)c1,15.6%
7,FC(F)(F)c1ccc2c(c1)n(Cc1ccccc1)c1[n+]2CCCCC1,63.9% (active)
8,CC(=O)c1nnn(-c2ccc([N+](=O)[O-])cc2C)c1C,-15.2%
9,COC(=O)C1=C(NC(=O)c2ccc(C)c(C)c2)CCS1,3.8%
10,CCN=C(NS(=O)(=O)c1ccc(Br)cc1)c1ccc(Cl)cc1,10.4%
11,COc1cc(OC)cc(C(=O)NC(=S)Nc2cccnc2)c1,13.1%
12,Cc1ccc(C)c(N2C(=N)S/C(=C\c3ccc(-c4ccccc4C(=O)O)o3)C2=O)c1,18.5%
13,Nc1cnc(Br)cc1Br,-8.6%
14,CC(C)(C)NC(=O)COc1ccc(CNc2ccc3[nH]c(=O)[nH]c3c2)cc1,62.2% (active)
15,O=C1c2ccccc2C(=O)N1CCc1c[nH]c2ccc(O)cc12,22.1%
16,Cc1ccc(C(=O)CSc2ncn[nH]2)cc1,-6.3%
17,COc1cccc(NC(=O)c2ccc(-c3ccccc3[N+](=O)[O-])o2)c1,-13.3%
18,Cc1cc(C)c(C(=O)COC(=O)Cn2cnnn2)cc1C,-10.7%
19,COCCn1c(=NC(=O)C2COc3ccccc3O2)sc2cc(S(N)(=O)=O)ccc21 (stereo not given),12.8%
20,Cc1cccc(C(C)C)c1NC(=O)COC(=O)Cc1ccsc1,9%
21,O=c1cc(-c2ccccc2)[nH]c2ccccc12,-3.1%
22,COc1cc(OC)c(C2CC(=O)N3CN(c4ccccc4)CSC3=C2C#N)cc1OC (stereo not given),41.2%
23,CCn1c(N)c(C(=O)NC)sc1=S,67.3% (active)
24,CCN(CC)C(=S)SSC(=S)N(CC)CC,-2.4%
25,CC(C)(C)NC(=O)CN(Cc1cccs1)C(=O)CNS(=O)(=O)c1ccccc1,-0.6%

row,Structure (SMILES),inhibition
1,Oc1ccc(-c2csc(Nc3ncccn3)n2)cc1O,58% (active)
2,CNC(=O)/C(C#N)=C/c1ccc(-c2ccc(OC)cc2[N+](=O)[O-])o1,28.2%
3,Cc1ccc(NC(=S)N(CCCN2CCOCC2)Cc2ccco2)cc1,-2%
4,Cc1nnc(N/N=C\c2ccc(-c3ccccc3[N+](=O)[O-])o2)n1N,57.8% (active)
5,CCOC(=O)c1sc(NC(=O)CSc2nc(C)cc(C(F)(F)F)n2)c(C#N)c1C,26.6%
6,Cc1cc(Cl)ccc1N=Cc1c(O)n(C)c(=O)n(C)c1=O,9.5%
7,COc1ccc(NC(=O)CSc2nc3c(c(-c4cccs4)c2C#N)CN(C)CC3)cc1OC,59.8% (active)
8,CC1=CC(C)(C)Nc2ccc(OC(=O)CN3C(=O)c4ccccc4C3=O)cc21,16.6%
9,CCOC(=O)c1c(NC(=O)Cn2cnc([N+](=O)[O-])n2)sc2c1CCCC2,18.4%
10,COc1cccc(N2CCN(c3c4c(nc5ncnn35)CCC4)CC2)c1,-1.8%
11,O=S(=O)(NCCSCc1c(Cl)cccc1Cl)c1ccc2c(c1)OCCO2,2.4%
12,CCOC(=O)CN1CCc2c(C)nc3c(-c4ccc(OC)c(OC)c4)cnn3c21,20.1%
13,O=C(NCc1ccc(F)cc1)C(c1cccs1)N(C(=O)c1csnn1)C1CC1 (stereo not given),0.7%
14,Cc1ccc(NC(=O)c2ccc(Br)o2)cc1S(=O)(=O)N(C)C,-19%
15,COc1ccc(Cc2nnc(NC(=O)c3c(-c4ccccc4)noc3C)s2)cc1,12.3%
16,O=Cc1cn(CCC(=O)O)nc1-c1cccc(Br)c1,-4.6%
17,S=c1[nH]nc(C2CCCCC2)n1/N=C/c1ccco1,-1.6%
18,Cn1c(=O)c2c(ncn2CC(=O)Nc2cccc(S(=O)(=O)Nc3ccccc3F)c2)n(C)c1=O,25.8%
19,COc1ccc(C2CC(=O)N3CN(c4ccccc4F)CSC3=C2C#N)cc1OC (stereo not given),34.9%
20,O=C(Nc1cccn(Cc2cccc(F)c2)c1=O)NC1CCCCC1,14.9%
21,Cc1ccc(C)c(N2CCN(C(c3ccc(N(C)C)cc3)c3nnnn3C(C)(C)C)CC2)c1 (stereo not given),12.6%
22,c1ccc2sc(NCC3CCCO3)nc2c1 (stereo not given),-11.7%
23,Oc1cccc(NC(=S)Nc2cccnc2)c1,14.8%
24,COc1ccc(NC(=O)COC(=O)C(CC(C)C)N2C(=O)C3CC=CCC3C2=O)cc1Cl (stereo not given),16.5%
25,CCn1c(COc2ccccc2OC)nnc1SCC#N,5.9%

row,Structure (SMILES),inhibition
1,O=c1cc(-c2ccc(O)cc2)oc2c([C@@H]3O[C@H](CO)[C@@H](O)[C@H](O)[C@H]3O)c(O)c([C@@H]3O[C@H](CO)[C@@H](O)[C@H](O)[C@H]3O)c(O)c12,-0.7%
2,CCOC(=O)c1c(-c2ccncc2)csc1N,23.6%
3,CCOC(=O)c1sc(NC(=O)c2ccncc2)c(C#N)c1C,49.3%
4,CCn1cc(C2=NCCO2)c2ccccc21,0.2%
5,Cc1ccc(N(C(C)C(=O)Nc2c(C)n(C)n(-c3ccccc3)c2=O)S(C)(=O)=O)cc1C (stereo not given),-4.4%
6,O=[N+]([O-])c1cc2c(cc1C=Nc1ccccc1)OCO2,55.1% (active)
7,C/C(=N\NC(=O)COc1ccc(C(C)(C)C)cc1)c1ccc2c(c1)OCCO2,19%
8,COc1ccc2nc(N=Nc3ccc(N(C)C)cc3)sc2c1,-5.8%
9,CCOC(=O)c1cc2sccc2n1CC(=O)Nc1ccc(OC)cc1OC,16%
10,Cc1cc(C)cc(OCC(=O)Nc2cccc(-c3nc4ncccc4o3)c2)c1,-1%
11,O=C(CSC(=S)N1CCCC1)c1cc(Br)cc(Br)c1O,33.3%
12,NC(=O)C1=C[C@H](c2coc3ccccc3c2=O)C[C@H](OCc2ccc(CO)cc2)O1,-2.4%
13,O=C(O)/C=C/C(=O)Nc1ccc(SC(F)(F)F)cc1,-22.4%
14,COc1ccc(N/C=C2\CCOC2=O)cc1,-13%
15,FC(F)Oc1cccc(NC(=S)N2CCN(c3ccccn3)CC2)c1,65.6% (active)
16,O=C(Oc1ccc(C(=S)N2CCOCC2)cc1)c1ccc(Br)cc1,5.3%
17,CCC1(C)SC(N)=NN1C(C)=O (stereo not given),7.1%
18,O=C(CSc1nnnn1-c1ccc(F)cc1)NC1CCCCC1,15.6%
19,Cc1nnc(NC(=O)c2c(-c3ccccc3)noc2C)s1,0.7%
20,COc1ccc(OCC(=O)Nc2ncc3c(n2)CC(C)(C)CC3=O)cc1,7.1%
21,CCN(CC)S(=O)(=O)c1ccc(NC(=O)c2cc(-c3cccs3)nc3ccccc23)cc1,-4.8%
22,COc1ccc(N=c2sc3ccccc3n2C)cc1,5.6%
23,Cc1ccc2[nH]c(=O)c(C(c3nnnn3C3CCCC3)N3CCCc4ccccc43)cc2c1 (stereo not given),57.3% (active)
24,Cc1cn(C2OC(COC(=O)c3ccccc3)C(OC(=O)c3ccccc3)C2OC(=O)c2ccccc2)c(=O)[nH]c1=O (stereo not given),3.7%
25,O=c1[nH]c(=S)[nH]c2sccc12,-13.4%

row,Structure (SMILES),inhibition
1,O=C(COC(=O)c1ccc(S(=O)(=O)N2CCCC2)cc1)Nc1cccnc1Cl,-7.2%
2,CCOc1ccc(NC(=S)Nc2ccc(OCC)cc2)cc1,7.6%
3,c1ccc(-c2nnc(CSc3nncs3)o2)cc1,16.2%
4,Cc1noc(C)c1COc1ccc(C(=O)OCC(=O)NCc2ccccc2Cl)cc1,22.4%
5,Cc1sc(NC(=O)CSc2nnnn2C)c(C#N)c1C,4.7%
6,CCN(CC)CCOC(=O)c1c(C)oc2ccc(O)cc12,81.6% (active)
7,Cn1c(=O)n(Cc2ccc(F)cc2)c(=O)c2c1nc1n2CCCN1C1CCCCC1,6%
8,O=c1[nH]c(=S)[nH]c2[nH]c(=S)[nH]c12,67.9% (active)
9,NC(=S)N/N=C/c1cc([N+](=O)[O-])ccc1Cl,-2.2%
10,COc1cc(C(=O)O/N=C2\C=CC(=O)C=C2C)cc(OC)c1OC,46.4%
11,C=CCOc1ccc(CNc2ccc3[nH]c(=O)[nH]c3c2)cc1OC,81.1% (active)
12,CCOC(=O)c1c(C)oc2c1c(CN1CCN(CCO)CC1)c(O)c1ccccc12,57.7% (active)
13,Cc1nnc(SCC(=O)c2ccc([N+](=O)[O-])cc2)s1,2.6%
14,COc1ccc(-c2oc3c(CC=C(C)C)c(O[C@@H]4O[C@H](CO)[C@@H](O)[C@H](O)[C@H]4O)cc(O)c3c(=O)c2O[C@@H]2O[C@@H](C)[C@H](O)[C@@H](O)[C@H]2O)cc1,5.6%
15,O=c1[nH]n(-c2ccccc2)c(=O)c2ccccc12,6.7%
16,O=S(=O)(c1cccs1)N1CCN(c2ccccn2)CC1,5.9%
17,NCCc1ccc(O)c(O)c1,64.5% (active)
18,CC(Sc1sc(=S)sc1SC(C)C(=O)O)C(=O)O (stereo not given),-15.4%
19,CCOc1cc(NC(=S)NCCCOC)c(OCC)cc1NC(=O)c1cccs1,17.4%
20,Cc1ccc(C)c(NC(=S)N(Cc2ccc(Cl)cc2)Cc2ccc(C(=O)O)cc2)c1,-4.3%
21,CCOc1ccccc1-c1c2cc(O)c(=O)cc-2oc2cc(O)c(O)cc12,46.2%
22,C=CCNC(=O)/C(=C/c1ccccc1OCC)NC(=O)c1ccccc1,3.5%
23,Cc1ccc(N/C=C/C(=O)c2sc(-c3ccccc3)nc2C)cc1,14.3%
24,O=C1COc2ccc(C(=O)c3ccccc3C(=O)O)cc2N1,-8.8%
25,CN(/N=C/c1ccc(Br)o1)C1=NS(=O)(=O)c2ccccc21,-7.5%
